Only some compounds are listed: those with a hit (about 7.3% of all), similar ones and a draw of the others.
Luc counter = Kinase-Glo luciferase inhibition (counter-screen) | Q27757 | Kinase-Glo luciferase, ATP luminescence, 8 min | Potency, µM (top dose mostly 38.3 µM), for the others: at the top dose activity change, negative = inhibition, hits mostly inhibitors | 200,000 tested, 0.28% active; also: % is scaled to controls: 0 for no effect and ±100 for the full control effect; nearly all actives have a fitted effect of over 60% in size
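Recombinant Kinase-Glo luciferase, 10 uM ATP (linear range), luciferin; imidazole pH 7.2 / KCl / MgCl2 / Tween / BSA buffer; 8 min RT; luminescence.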
NPC1 prom act = NPC1 promoter activation. Huh7 NPC1 promoter luciferase reporter, 24 h. Potency, µM (top dose mostly 9.22 µM), inactives show at the top dose activation, usual class: activators. 320,000 tested, 2.4% active; also: % of control where 0% means no effect; nearly all actives have a fitted effect of over 60% in size
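Huh7 reporter cells (NPC1 promoter driving luciferase) are dosed with compound for 24 h at 37 °C, 5% CO2; luciferase detection reagent is then added and luminescence measured after 10 min at ambient temperature.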
ELG1 genotox = genotoxicity induction in ELG1-luciferase HEK293T cells; HEK293T ELG1-luciferase reporter, luminescence, 16 h; Potency, µM (highest dose often 46 µM), inactives show at the top dose activity change, positive = activation, usual class: activators; 330,000 tested, 1.3% active; AID 504466; also: % of control where 0% means no effect; nearly all actives have a fitted effect of over 60% in size
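Genotoxic stress is detected as increased luminescence from luciferase-tagged ELG1 in HEK293T cells, measured with ONE-Glo after a 16 hr treatment at 37 °C.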
FLuc counter = counter-screen for miR-21 project: firefly luciferase inhibitors or activators | 360,000 tested, 6.9% active | P08659 | Potency, µM (series often up to 57.5 µM), inactives show at the top dose activity change, negative = inhibition, most hits filed as inhibitors | purified FLuc, Km substrates, luminescence inhibition;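 also: plate controls were vehicle for no effect and reference inhibitor for full effect; nearly all actives have a fitted effect of over 55% in size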
Target sequence (P08659 whole entry, looked up): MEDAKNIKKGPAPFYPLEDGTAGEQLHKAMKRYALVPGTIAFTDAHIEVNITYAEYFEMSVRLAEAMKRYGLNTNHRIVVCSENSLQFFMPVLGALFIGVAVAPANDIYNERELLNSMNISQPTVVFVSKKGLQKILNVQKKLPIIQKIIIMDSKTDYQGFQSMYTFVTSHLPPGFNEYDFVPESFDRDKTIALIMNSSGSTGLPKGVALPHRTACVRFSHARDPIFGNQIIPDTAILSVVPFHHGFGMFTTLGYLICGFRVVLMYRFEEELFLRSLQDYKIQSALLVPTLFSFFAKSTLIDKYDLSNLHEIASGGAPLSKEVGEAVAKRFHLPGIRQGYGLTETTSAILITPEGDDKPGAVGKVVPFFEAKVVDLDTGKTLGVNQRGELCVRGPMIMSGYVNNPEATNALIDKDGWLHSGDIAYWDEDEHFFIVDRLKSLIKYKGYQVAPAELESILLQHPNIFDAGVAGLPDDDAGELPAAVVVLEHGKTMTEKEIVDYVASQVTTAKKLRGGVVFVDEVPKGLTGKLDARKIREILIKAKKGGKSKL
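Biochemical qHTS of compounds, final roughly 60 µM downward over six points, against 10 nM purified firefly luciferase using Km concentrations of substrates (10 uM D-luciferin, 10 uM ATP) in Tris acetate pH 7.5 buffer; luminescence output.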
SMN2 splice up = SMN2 splice variant enhancement. 210,000 tested, 2.8% active. AID 1458. HEK293 SMN2-luciferase splicing reporter, luminescence, 30-36 h. Potency, µM (top dose mostly 46.1 µM), without a hit: at the highest dose activity change, positive = activation, hits mostly activators; also: % of control where 0% means no effect; nearly all actives have a fitted effect of over 55% in size
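HEK293 cells carry an SMN2 minigene-luciferase reporter in which exon 7 inclusion puts luciferase in frame. Cells were seeded at 2000 cells/well, attached for 10-12 hours, then exposed to compounds for 30-36 hours at 37C before ONE-Glo luminescence.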
Rab9 promoter act = activators of Rab9 promoter | Potency, µM (top dose mostly 9.22 µM), inactives show at the highest dose activation, negative = inhibition, usual class: activators | 320,000 tested, 2.8% active | Huh7 Rab9 promoter-luciferase reporter, luminescence, 24 h | AID 485297; also: % of control where 0% means no effect; nearly all actives have a fitted effect of over 60% in size
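Huh7 reporter line, Rab9 promoter upstream of luciferase. Compound exposure 24 h at 37 °C in reduced-serum medium with 10% FBS. Read-out: luminescence.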
The depositor's hits bear a star; u = inconclusive; x = not tested or not shown; [ ] = dose if it differs, or a comment. Calls follow the shape of the dose curve; as a rule, active = well fitted curve in the direction sought with a large enough effect; inconclusive = small, poorly fitted or top-dose-only effect, or another doubt; inactive = no such curve, though single readings can be large; an effect the other way counts as inactive or inconclusive. Potency is read from the fitted curve at half-maximal effect.

SMILES | Luc counter | NPC1 prom act | ELG1 genotox | FLuc counter | SMN2 splice up | Rab9 promoter act
CCc1nnc(NC(=O)CSCc2cc(=O)c3ccc(C)cc3[nH]2)s1 | x | x | x | -8.4% | x | x
Cc1ccc(C(=O)c2oc3ccccc3c2N)cc1 | 2.2% | u | u | 16.9µM* | 12.6µM* | u
CCOC(=O)c1cc(-c2ccccc2)n(CCCC(=O)Nc2cccc(Cl)c2C)c1C | x | x | x | -0.5% | x | x
COc1ccc(-n2ncc3c(N4CCCCC4)ncnc32)cc1 | u | -16.5% | 0.0651µM* | 0.169µM* | -111.1% | u
CCOc1ccc(C(=O)/C=C/c2ccc(SC)cc2)cc1 | 3.2% | 0.7% | 0.0% | 5.36µM* | -6.5% | -0.9%
Cc1ccc(-c2csc(Cc3nc(-c4ccc5c(c4)CCC(=O)N5)cs3)n2)cc1 | x | -5.2% | -23.6% | u | x | 1.0%
Cc1ccc(-c2cc(C(=O)N/N=C/c3c[nH]c4ccccc34)n[nH]2)o1 | 1.0% | 9.2% | -7.2% | 10.7µM* | 5.2% | -0.4%
CC(=O)c1cccc(NC(=O)CCc2nc3cccnc3n2Cc2cccs2)c1 | x | x | x | -10.3% | -17.6% | x
O=C(Nc1ccc(OC(F)(F)F)cc1)C(NS(=O)(=O)c1cccc2nsnc12)c1ccccc1 (configuration not stated) | x | x | x | u | -25.6% | x
Nc1cccc(C2=Nc3cccc4cccc(c34)N2)c1 | -23.8% | 0.1% | -1.4% | u | -16.0%[1.84 µM] | 7.5%
COc1ccc(-c2cc(C(=O)N3CCN(c4ncccn4)CC3)c3ccccc3n2)cc1 | x | u | 0.3% | 0.675µM* | x | u
O=C(CNc1ccc(F)cc1)N/N=C1\CCCc2ccccc21 | -1.7% | -1.6% | -3.4% | 4.1% | -3.4% | 1.4%
OC1c2ccccc2-c2nc3ccccc3cc21 (configuration not stated) | u | x | x | x | 14.1µM* | x
COc1ccc(CC(=O)Nc2nc3ccccc3[nH]2)cc1 | x | 29.9% | -1.1% | -1.8% | x | 22.7%
C(=C\n1nnc2ccccc21)/c1ccccn1 | x | 2µM* | u | 4.26µM* | x | 1.12µM*
Nc1nc(SCc2ccccc2)[nH]c(=O)c1-c1ccccc1 | 0.0% | u | 11.6µM* | 19µM* | 12.6µM* | u
Cc1cc(C)cc(N(CC(=O)Nc2ccc(-c3nc4ccc(C)cc4s3)cc2)S(C)(=O)=O)c1 | -4.1% | u | u | 5.36µM* | 2.6%[1.84 µM] | u
Cc1ccc(NC(=O)C(=O)NCCCN2CCCC2=O)cc1 | x | 2.24µM* | 2.06µM* | 12µM* | x | 1.41µM*
NS(=O)(=O)c1ccc(N=Cc2c(O)c3ccccc3oc2=O)cc1 | -1.3% | -4.1% | -5.7% | -2.8% | -4.2% | -0.2%
Clc1ccc2[nH]c3c(NCC4CCCO4)ncnc3c2c1 (configuration not stated) | x | 0.1% | -9.1% | u | x | 0.6%
CCOc1ccc(C(=O)COC(=O)c2nc3nccc(C)n3n2)cc1 | x | -3.1% | 4.1% | -17.8% | x | 8.8%
CCOc1ccc2nc(N3CCCC(C(=O)NCCc4ccc(OCC)c(OCC)c4)C3)sc2c1 (configuration not stated) | x | x | x | u | 15.2% | x
Cc1ccc(C(=O)Nc2ccc(C(=O)/C=C/c3cccs3)cc2)cc1 | -1.5% | u | -3.1% | 12µM* | -8.2% | u
CN1CCN(c2ccc(NC(=S)NC(=O)/C=C/c3ccco3)cc2)CC1 | x | u | u | 23.9µM* | x | u
O=C(CC(Nc1ccccc1)c1ccc(F)cc1)c1ccccc1 (configuration not stated) | 2.2% | -0.7% | u | u | -2.3% | 4.4%
SMILES | Luc counter | NPC1 prom act | ELG1 genotox | FLuc counter | SMN2 splice up | Rab9 promoter act
CC/C(C)=N/Nc1nc(-c2cc3cccc(OC)c3oc2=O)cs1 | x | 2.24µM* | u | 8.49µM* | x | 1.78µM*
O=C(Cc1ccccc1)n1nc(-c2ccco2)nc1SCc1ccccc1 | -0.7% | 23.5% | u | 16.9µM* | 11.0% | 15.4%
CC1CCCN(C(=O)c2ccc(NS(=O)(=O)c3ccc4[nH]c(=O)[nH]c4c3)cc2)C1 (configuration not stated) | x | -1.6% | 2.5% | -1.1% | x | -8.0%
CCCC(=O)NC(=S)Nc1sc2c(c1C(N)=O)CCC2 | 2.0% | 12.0% | 9.9% | 4.26µM* | u | 20.0%
O=C(O)c1cccc(COc2ccccc2Cl)c1 | u | u | x | 0.151µM* | 0.0316µM* | 0.891µM*
CC(C)c1ccc(NC(=O)C2CCCN(S(=O)(=O)c3cccc4cccnc34)C2)cc1 (configuration not stated) | x | x | x | 1.6% | -21.3% | x

Assay outcomes deposited in PubChem by National Center for Advancing Translational Sciences (NCATS).
